Reference: the supplement of paper PMC7411054
Structures can show the parent of a compound that is named as a salt.

Test system: A549-GM130-SQSTM1
Assay: lowest phenotypically active concentration; higher = less potent
Details: treatment time: 24 h
Procedure, shortened: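 Two criteria together defined phenotypic activity: deviation and reproducibility. Deviation meant ≥3 of 4 wells beyond the 95th percentile of Euclidean distances in solvent control wells, and reproducibility meant a median replicate Pearson correlation above the 95th percentile of non-replicates. Wells had been treated for 24 h at 0.3, 1, 3 or 9 µM in fifteen gene-edited A549, HepG2 and WPMY1 reporter lines before live imaging.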

Lowest phenotypically active concentration, 1 µM:
Nc1nc(Cl)nc2c1ncn2[C@@H]1O[C@H](CO)[C@@H](O)[C@@H]1F [clofarabine]
CC(C)n1nc(-c2cc3cc(O)ccc3[nH]2)c2c(N)ncnc21
Cc1c(NC(=O)OC[C@@H]2COCCN2)cn2ncnc(Nc3ccc4c(cnn4Cc4cccc(F)c4)c3)c12
COc1c(Nc2cc(C)[nH]n2)nc(Sc2ccc(S(=O)(=O)Cc3cccc([N+](=O)[O-])c3F)cc2F)nc1N1CCOCC1 [Centrinone]
CN1c2ccccc2C(=O)N2CCc3c([nH]c4ccccc34)[C@H]21 [Evodiamine]
NC1(C(=O)N[C@@H](CCO)c2ccc(Cl)cc2)CCN(c2ncnc3[nH]ccc23)CC1
C[C@H]1[C@H]2CC[C@H]3[C@@H]4CC=C5C[C@@H](N(C)C)CC[C@]5(C)[C@H]4CC[C@]23CN1C [Conessine]
COc1cc2c(cc1-c1c(C)noc1C)ncc1[nH]c(=O)n([C@H](C)c3ccccn3)c12 [I-BET 151 dihydrochloride]

Lowest phenotypically active concentration, 3 µM:
CC(C)(C)Nc1nc(Nc2ccc(C(N)=O)cc2)cc(N)c1C#N
c1ccc2c(c1)Cc1c(Nc3ccc4c(c3)OCCO4)n[nH]c1-2
Cc1noc(C)c1-c1cc(O)cc(C(O)c2ccccc2)c1 (centres undefined)
O=C(Nc1ccc(-c2ccnc(Nc3ccc(N4CCOCC4)cc3)n2)cc1)[C@@H]1CCCN1
COc1cc(/C=C/c2ccc(OC)cc2OC)cc(OC)c1
OC[C@H]1O[C@@H](n2cnc3c(NCc4ccco4)ncnc32)[C@H](O)[C@@H]1O [Kinetin riboside]

Lowest phenotypically active concentration, 9 µM:
Nc1cccc(-c2cc3c(Oc4cccc(O)c4)ncnc3[nH]2)c1
COc1cc2nc(-c3cc(F)ccc3O)nc(N[C@@H]3CNC[C@H]3C(C)(C)O)c2cc1OC

Lowest phenotypically active concentration, ≤ 0.3 µM:
Cc1nc(Nc2ncc(C(=O)Nc3c(C)cccc3Cl)s2)cc(N2CCN(CCO)CC2)n1 [dasatinib]
O=C(NCc1cccc(O)c1)Nc1nc(-c2ccncc2)cs1 [RKI 1447 dihydrochloride]
COc1ccc(-c2ccc3ncc4c(c3c2)n(-c2ccc(N3CCNCC3)c(C(F)(F)F)c2)c(=O)n4C)cn1
CC(C)(C)c1cnc(CSc2cnc(NC(=O)C3CCNCC3)s2)o1
O=C(O)c1ccc(Nc2ncc3c(n2)-c2ccc(Cl)cc2C(c2c(F)cccc2F)=NC3)cc1
COc1ccc(S(=O)(=O)N(C(C)=O)c2ccccc2/C=C/c2cc[n+]([O-])cc2)cc1
CCC(=O)N1CCN(c2ccc(-n3c(=O)ccc4cnc5ccc(-c6cnc7ccccc7c6)cc5c43)cc2C(F)(F)F)CC1 [Torin 1]
COc1cc2c(NC3CCN(C(C)C)CC3)nc(N3CCC(F)(F)CC3)nc2cc1OCCCN1CCCC1
CC(=O)c1c(C)c2cnc(Nc3ccc(N4CCNCC4)cn3)nc2n(C2CCCC2)c1=O
CO[C@H]1C=CC=C(C)C(=O)NC2=CC(=O)C(NCCN(C)C)=C(C[C@@H](C)C[C@H](OC)[C@H](O)[C@@H](C)C=C(C)[C@@H]1OC(N)=O)C2=O [17-DMAG hydrochloride]
NC(=O)Nc1cc(-c2cccc(F)c2)sc1C(=O)N[C@H]1CCCNC1 [AZD 7762 hydrochloride]
Cc1c[nH]c2nccc(Oc3c(F)cc(Nc4cc(Cl)nc(N)n4)cc3F)c12
CON(C)C(=O)N1N=C(c2cc(F)ccc2F)S[C@@]1(CCCN)c1ccccc1 [ARRY 520 trifluoroacetate]
CC[C@H](CO)Nc1nc(NCc2ccc(-c3ccccn3)cc2)c2ncn(C(C)C)c2n1
Oc1cccc(-c2nc(N3CCOCC3)c3oc4ncccc4c3n2)c1 [PI 103 hydrochloride]
COc1cccc(-c2cc(F)ccc2[C@H]2Cc3nc(N)nc(C)c3C(=O)N2)n1
COc1cc(C(=O)NC2CCN(C)CC2)c(F)cc1Nc1ncc2c(n1)N(C1CCCC1)CC(F)(F)C(=O)N2C [TAK 960 hydrochloride]
CC[C@]1(O)C[C@@H]2CN(CCc3c([nH]c4ccccc34)[C@@](C(=O)OC)(c3cc4c(cc3OC)N(C=O)[C@H]3[C@@](O)(C(=O)OC)[C@H](OC(C)=O)[C@]5(CC)C=CCN6CC[C@]43[C@@H]65)C2)C1 [vincristine]
